# In PubChem BioAssay (EPA / NIEHS):
# Records with an inconclusive call do not appear. Calls of active or inactive are those of the source. Rule for the calls, unless noted: active = hit-call score of the fitted dose curve at least 0.9, where 1 is the maximum; inactive = score below 0.9.
# How the values were obtained:
# [1] = read-out: Interleukin 6 (IL6), IL6 (gene 3569); assay: BSK_BT_xIL6: BioMAP Diversity Plus: BT Assay for Interleukin 6 (IL6) Biomarker Activity (AID 2284228); details: primary human B cells with PBMC
# Method in brief: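 Human B cell plus PBMC co-culture exposed to test chemical for 24 h; secreted IL-6 quantified by Luminex xMAP bead assay. Activity fitted in the positive direction against DMSO as negative control and baseline.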
# [2] = read-out: Interleukin 17A (IL17A), IL17A (gene 3605); assay: BSK_BT_xIL17A: BioMAP Diversity Plus: BT Assay for Interleukin 17A (IL17A) Biomarker Activity (AID 2284229); details: primary human B cells with PBMC
# Method in brief: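 B cells co-cultured with PBMC were exposed to test chemicals, and secreted IL-17A was quantified 24 h after dosing by Luminex xMAP bead immunoassay. Activity was fitted in the gain direction against DMSO as baseline.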
# [3] = read-out: Tumor necrosis factor (Homo sapiens) (UniProt P01375); assay: BSK_BT_xTNFa: BioMAP Diversity Plus: BT Assay for Tumor necrosis factor alpha (TNF-alpha) Biomarker Activity (AID 2284230); details: primary human B cells with PBMC
# Method in brief: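 B cells with PBMC in co-culture, dosed and sampled at 24 h; secreted TNF-alpha measured by Luminex xMAP bead assay. Activity fitted in the gain direction against DMSO as negative control and baseline.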
# [4] = read-out: Vascular cell adhesion molecule 1 (VCAM1), VCAM1 (gene 7412); assay: BSK_MyoF_VCAM1: BioMAP Diversity Plus: MyoF Assay for Vascular cell adhesion molecule 1 (VCAM1) Biomarker Activity (AID 2284231); details: primary human lung fibroblasts
# Method in brief: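 Primary human lung fibroblasts were dosed with test chemical for 24 h, then cell-surface VCAM-1 was measured by ELISA. Activity was fitted in the positive direction against DMSO as negative control and baseline.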
# [5] = read-out: Collagen I, COL1A1 (gene 1277); assay: BSK_MyoF_CollagenI: BioMAP Diversity Plus: MyoF Assay for Collagen I Biomarker Activity (AID 2284238); details: primary human lung fibroblasts
# Method in brief: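 Human lung fibroblasts were exposed to test chemical for 24 h, then Collagen I was quantified by ELISA. Activity was fitted in the increasing direction against DMSO as the negative control and baseline.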
# [6] = read-out: Interleukin 17F (IL17F), IL17F (gene 112744); assay: BSK_BT_xIL17F: BioMAP Diversity Plus: BT Assay for Interleukin 17F (IL17F) Biomarker Activity (AID 2284243); details: primary human B cells with PBMC
# Method in brief: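 B cell/PBMC co-culture (human primary), 24 h compound exposure; sIL-17F by Luminex xMAP; gain-of-signal fit vs DMSO baseline.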
# [7] = read-out: Actin alpha 1 (ACTA1), ACTA1 (gene 58); assay: BSK_MyoF_ACTA1: BioMAP Diversity Plus: MyoF Assay for Actin alpha 1 (ACTA1) Biomarker Activity (AID 2284244); details: primary human lung fibroblasts
# Method in brief: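 Measured by ELISA: alpha-smooth muscle actin in human primary lung fibroblasts 24 h after dosing, with DMSO as baseline and upward signal change as the fitted direction.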
# [8] = read-out: Interleukin 2 (IL2), IL2 (gene 3558); assay: BSK_BT_xIL2: BioMAP Diversity Plus: BT Assay for Interleukin 2 (IL2) Biomarker Activity (AID 2284245); details: primary human B cells with PBMC
# Method in brief: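 Secreted interleukin-2 from human B cell/PBMC co-cultures, measured 24 h post-dosing by Luminex multiplex immunoassay. Upward-direction curve fitting against DMSO baseline.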
# [9] = UKN4_HCS_LUHMES_cell_viability: Viability Assessment in the University of Konstanz (UKN) Leist Lab Neurite Outgrowth Assay in human LUHMES cells (UKN4) (AID 2284232)
# Method in brief: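 Human dopaminergic-model LUHMES neurons were exposed to chemicals for 24 h after a 2-day differentiation. Viability was scored by imaging Hoechst H-33342 staining, with activity fitted in both directions relative to DMSO controls.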
# [10] = UKN2_HCS_IMR90_cell_viability: Viability Assessment in the University of Konstanz (UKN) Leist Lab Neural Crest Cell Migration Assay in human induced IMR90 Pluripotent Stem Cells (UKN2) (AID 2284233);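 note: viability of neural crest cells differentiated from IMR90 iPSC measured by calcein-AM fluorescence imaging; cells exposed to compound for 24 h after a 24 h migration phase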
# Method in brief: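 Human IMR90-derived neural crest cells were allowed to migrate for 24 h into a cell-free zone, then exposed to test chemicals for 24 h. Calcein-AM and Hoechst staining with high-content imaging gave viability, analysed against DMSO baseline.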
# [11] = CCTE_Mundy_HCI_Cortical_NOG_NeuronCount: CCTE's Neurite Outgrowth Assay in rat cortical cells for Neuron Count, Mundy Lab (AID 2284236; active = hit-call score of the fitted dose curve at least 0.9, where 1 is the maximum;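 note: neurons counted by imaging betaIII-tubulin and Hoechst stained cortical cells; cells exposed to compound for about 48 hours before fixation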)
# Method in brief: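 Read-out: neuron number by high-content imaging of betaIII-tubulin (Alexa Fluor-488) and Hoechst-labelled rat primary cortical cells.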
# [12] = CCTE_Mundy_HCI_Cortical_NOG_BPCount: CCTE's Neurite Outgrowth Assay in rat cortical cells for Branch Point Count, Mundy Lab (AID 2284237);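 note: branch points counted about two days after chemical exposure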
# Method in brief: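 Measured 50.33 h after dosing, this morphology endpoint uses rat primary cortical cultures labelled for betaIII-tubulin. Branch points are quantified by high-content imaging, with DMSO as negative control and baseline.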
# [13] = CCTE_Mundy_HCI_hNP1_Casp3_7: CCTE's Caspase-Glo 3/7 Assay in human neuroprogenitor cells for Apoptosis, Mundy Lab (AID 2284240)
# Method in brief: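 Apoptosis is scored by activated caspase-3/7 luminescence in WA09-derived neural progenitor cells, measured 26.5 h after chemical dosing. Values represent gain of signal relative to DMSO vehicle.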
# [14] = CCTE_Mundy_HCI_hNP1_CellTiter: CCTE's Cell Titer-Glo 2 Assay in human neuroprogenitor cells for Viability, Mundy Lab (AID 2284241; active = hit-call score of the fitted dose curve at least 0.9, where 1 is the maximum;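 note: a hit is a drop in ATP luminescence versus DMSO meaning reduced viability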)
# Method in brief: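 Human neural progenitor cells (hNP1, WA09-derived) were plated on poly-L-ornithine/laminin and grown 40 to 44 hours at 37 °C, 5% CO2 before chemical addition. Twenty-four hours later, ATP was measured by CellTiter-Glo luminescence; loss of signal versus DMSO indicates reduced viability.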
# [15] = CCTE_Mundy_HCI_Cortical_Synap_Neur_Matur_NeuronCount: CCTE's Synaptogenesis and Neurite Maturation Assay in rat cortical cells for Neuron Count, Mundy Lab (AID 2284242; active = hit-call score of the fitted dose curve at least 0.9, where 1 is the maximum;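 for AC50: neuron number from Hoechst nuclei and MAP2 staining by high-content imaging; hits reduce neuron count versus DMSO baseline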)
# Method in brief: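 Imaging-based neuron count in rat cortical cultures after chemical exposure from DIV 7 to DIV 12, with AraC added at DIV 5. Activity is fitted relative to DMSO.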
# [16] = read-out: Monokine induced gamma interferon (MIG), CXCL9 (gene 4283); assay: BSK_KF3CT_MIG: BioMAP Diversity Plus: KF3CT Assay for Monokine induced gamma interferon (MIG) Biomarker Activity (AID 2284248); details: primary human keratinocytes with fibroblasts
# Method in brief: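 Human keratinocyte plus foreskin fibroblast primary co-culture dosed with test chemical for 24 h; MIG level measured by ELISA and fitted in the positive direction against DMSO as baseline.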
# [17] = read-out: Collagen I, COL1A1 (gene 1277); assay: BSK_hDFCGF_CollagenI: BioMAP Diversity Plus: hDFCGF Assay for Collagen I Biomarker Activity (AID 2284250); details: primary human foreskin fibroblasts
# Method in brief: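 Cells were primary human foreskin fibroblasts treated for 24 h. Collagen I levels were then determined by ELISA and compared against DMSO controls.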
# Tumor necrosis factor (Homo sapiens), sequence (P01375 whole entry, looked up): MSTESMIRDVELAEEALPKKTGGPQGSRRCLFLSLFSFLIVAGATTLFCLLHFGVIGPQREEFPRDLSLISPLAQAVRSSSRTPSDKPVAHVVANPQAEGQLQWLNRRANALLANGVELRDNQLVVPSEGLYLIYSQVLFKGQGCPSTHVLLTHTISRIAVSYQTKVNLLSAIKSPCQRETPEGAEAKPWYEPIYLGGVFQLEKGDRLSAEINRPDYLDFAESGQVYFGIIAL
smiles,measurement,setting,value
COC[C@H](C)N(C(=O)CCl)c1c(C)csc1C,outcome,[1],inactive
same,outcome,[2],inactive
same,outcome,[3],inactive
same,outcome,[4],inactive
same,outcome,[5],inactive
same,outcome,[6],inactive
same,outcome,[7],inactive
same,outcome,[8],inactive
COP(=S)(OC)Oc1cc(Cl)c(Cl)cc1Cl,outcome,[1],inactive
same,outcome,[2],inactive
same,outcome,[3],inactive
same,AC50,[4],31.1 µM (active)
same,outcome,[5],inactive
same,outcome,[6],inactive
same,AC50,[7],31.9 µM (active)
same,outcome,[8],inactive
O=C1C2(Cl)C3(Cl)C4(Cl)C(Cl)(Cl)C5(Cl)C3(Cl)C1(Cl)C5(Cl)C24Cl (stereo not given),AC50,[9],7.53 µM (active)
same,AC50,[10],3.06 µM (active)
same,AC50,[11],15 µM (active)
same,AC50,[12],7.19 µM (active)
same,AC50,[13],20.1 µM (active)
same,AC50,[14],23.5 µM (active)
same,outcome,[15],inactive
OCc1ccco1,outcome,[1],inactive
same,outcome,[2],inactive
same,outcome,[3],inactive
same,outcome,[4],inactive
same,outcome,[5],inactive
same,AC50,[6],9.51 µM (active)
same,outcome,[7],inactive
same,outcome,[8],inactive
COC(=O)Cc1ccccc1,outcome,[16],inactive
same,outcome,[17],inactive
C=C(C)C(=O)[O][Sn]([CH2]CCC)([CH2]CCC)[CH2]CCC,AC50,[9],0.181 µM (active)
same,AC50,[10],0.272 µM (active)
same,AC50,[11],0.0826 µM (active)
same,AC50,[12],0.0846 µM (active)
same,AC50,[13],2.77 µM (active)
same,AC50,[14],0.335 µM (active)
same,AC50,[15],0.0547 µM (active)
Nc1ncc([N+](=O)[O-])s1,outcome,[1],inactive
same,outcome,[2],inactive
same,outcome,[3],inactive
same,outcome,[4],inactive
same,outcome,[5],inactive
same,outcome,[6],inactive
same,outcome,[7],inactive
same,outcome,[8],inactive
CC(=O)OC(c1ccccc1)C(Cl)(Cl)Cl (stereo not given),outcome,[16],inactive
same,outcome,[17],inactive
NC(=S)Nc1ccccc1,outcome,[1],inactive
same,outcome,[2],inactive
same,outcome,[3],inactive
same,outcome,[4],inactive
same,outcome,[5],inactive
same,outcome,[6],inactive
same,outcome,[7],inactive
same,outcome,[8],inactive
CCSC(C)CC1CC(=O)C(C(CC)=NOC/C=C/Cl)=C(O)C1 (stereo not given),outcome,[1],inactive
same,outcome,[2],inactive
same,outcome,[3],inactive
same,outcome,[4],inactive
same,outcome,[5],inactive
same,outcome,[6],inactive
same,outcome,[7],inactive
same,outcome,[8],inactive
COP(=S)(OC)Oc1c(Cl)cc(C)cc1Cl,outcome,[1],inactive
same,AC50,[2],10.7 µM (active)
same,outcome,[3],inactive
same,outcome,[4],inactive
same,outcome,[5],inactive
same,outcome,[6],inactive
same,outcome,[7],inactive
same,outcome,[8],inactive
Oc1ccc(-c2ccccc2)cc1,outcome,[1],inactive
same,outcome,[2],inactive
same,outcome,[3],inactive
same,outcome,[4],inactive
same,outcome,[5],inactive
same,outcome,[6],inactive
same,outcome,[7],inactive
same,outcome,[8],inactive
CC1(C)Cc2cccc(O)c2O1,outcome,[1],inactive
same,outcome,[2],inactive
same,outcome,[3],inactive
same,outcome,[4],inactive
same,outcome,[5],inactive
same,outcome,[6],inactive
same,outcome,[7],inactive
same,outcome,[8],inactive
